Experimental data taken from the supplement of paper PMC12350171.
Where a name gives a salt, the structure may show the parent alone.

Experiments:
Settings in all cases: 20 µM
[1] = test system: Salmonella enterica typhimurium; test: growth AUC normalised to DMSO control (fraction of control); higher = less growth inhibition, active = hit call of the paper
Summary of the method: (§1)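 Three biological replicates were carried out, with OD578 read hourly for 24 h. Before inoculation at a starting OD578 of 0.01, pathogens were passaged anaerobically twice; plates were pre-reduced mGAM containing 20 μM compound and 1% DMSO, sealed with breathable membranes, and the Haemophilus parainfluenzae medium carried added hemin and NAD. Area under each growth curve was calculated by the trapezoidal rule up to the exponential-to-stationary transition and normalised to DMSO controls on the same plate.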

Shigella flexneri = test: as above
Summary of the method: as §1

Vibrio cholerae = test: as above
Summary of the method: as §1

[2] = test system: Yersinia pseudotuberculosis; test: as above
Summary of the method: as §1

P. vulgatus RND KO = test: growth AUC normalised to DMSO control (median) (fraction of control); higher = less growth inhibition, active = hit call of the paper
Summary of the method: (§2)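 For normalised area under the curve, growth curves were truncated at entry into stationary phase, integrated by the trapezoidal rule and divided against vehicle wells on the same plate. The curves came from strains passaged twice overnight without oxygen and then grown in mGAM in 96-well plates at a starting OD578 of 0.01. Each well held an approved-drug library compound at 20 μM with 1% DMSO, and OD578 was read hourly for 24 h in an anaerobic incubator. Values are medians of three biological replicates.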

P. vulgatus WT = test: as above
Summary of the method: as §2

[3] = test system: S. enterica typhimurium WT; test: as above
Summary of the method: as §2

[4] = test system: S. enterica typhimurium tolC KO; test: as above
Summary of the method: as §2

Measured: growth AUC normalised to DMSO control
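Wherever growth AUC normalised to DMSO control (median) is given: active when median AUC fell below 0.1.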

CCOC(=O)NNc1nncc2ccccc12 [Todralazine hydrochloride]
inactive: [1] 1.01 | Shigella flexneri 1.01 | Vibrio cholerae 0.99 | [2] 1.01 | P. vulgatus RND KO 1.01 | P. vulgatus WT 0.999 | [3] 1.01 | [4] 1.02

CC(C)(C)C(=O)OCOC(=O)[C@@H]1N2C(=O)[C@@H](NC(=O)[C@H](N)c3ccccc3)[C@H]2SC1(C)C [Pivampicillin]
active: [2] 0.818
inactive: [1] 0.97 | Shigella flexneri 1.01 | Vibrio cholerae 0.987 | P. vulgatus RND KO 1.01 | P. vulgatus WT 1.02 | [3] 0.993 | [4] 1

Nc1ncnc2c1ncn2[C@@H]1O[C@H](CO)[C@@H](O)[C@@H]1O [Vidarabine]
inactive: [1] 0.988 | Shigella flexneri 0.984 | Vibrio cholerae 0.975 | [2] 0.829 | P. vulgatus RND KO 0.971 | P. vulgatus WT 0.977 | [3] 0.99 | [4] 0.995

CC(N)CCCC(C)(C)O (stereo unspecified) [Heptaminol hydrochloride]
inactive: [1] 1 | Shigella flexneri 0.999 | Vibrio cholerae 0.986 | [2] 0.997 | P. vulgatus RND KO 1.01 | P. vulgatus WT 1.05 | [3] 1.01 | [4] 0.996

CCCCCCCCCCCCCCCC[N+](C)(C)CCN(Cc1ccc(OC)cc1)c1ncccn1 [Thonzonium bromide]
inactive: [1] 0.999 | Shigella flexneri 0.979 | Vibrio cholerae 0.944 | [2] 1.01 | P. vulgatus RND KO 0.878 | P. vulgatus WT 0.883 | [3] 1 | [4] 1

OCCN(CCO)c1nc(N2CCCCC2)c2nc(N(CCO)CCO)nc(N3CCCCC3)c2n1 [Dipyridamole]
inactive: [1] 1.01 | Shigella flexneri 1.01 | Vibrio cholerae 1.01 | [2] 1 | P. vulgatus RND KO 1 | P. vulgatus WT 0.997 | [3] 1.02 | [4] 0.956

NS(=O)(=O)c1cc2c(cc1Cl)N=C(CSCc1ccccc1)NS2(=O)=O [Benzthiazide]
inactive: [1] 0.998 | Shigella flexneri 0.958 | Vibrio cholerae 0.947 | [2] 1.01 | P. vulgatus RND KO 0.99 | P. vulgatus WT 0.992 | [3] 1.01 | [4] 0.996

COC(=O)Nc1nc2ccc(SC(C)C)cc2[nH]1 [Methiazole]
inactive: [1] 1.01 | Shigella flexneri 1 | Vibrio cholerae 0.999 | [2] 1.01 | P. vulgatus RND KO 0.992 | P. vulgatus WT 1.04 | [3] 0.997 | [4] 0.994

CCCCN1CCCCC1C(=O)Nc1c(C)cccc1C (stereo unspecified) [Bupivacaine hydrochloride]
inactive: [1] 1.04 | Shigella flexneri 0.973 | Vibrio cholerae 0.998 | [2] 0.973 | P. vulgatus RND KO 1.01 | P. vulgatus WT 0.998 | [3] 0.998 | [4] 0.985

CCOC(=O)[C@H](CCc1ccccc1)N[C@@H](C)C(=O)N1[C@H](C(=O)O)C[C@@H]2CCC[C@@H]21 [Ramipril]
inactive: [1] 1.02 | Shigella flexneri 1.06 | Vibrio cholerae 1.07 | [2] 1.01 | P. vulgatus RND KO 0.985 | P. vulgatus WT 0.99 | [3] 1.01 | [4] 1

CCOC(=O)Nc1ccc2c(c1)N(C(=O)CCN1CCOCC1)c1ccccc1S2 [Moricizine hydrochloride]
inactive: [1] 1.01 | Shigella flexneri 0.997 | Vibrio cholerae 0.942 | [2] 1.01 | P. vulgatus RND KO 0.766 | P. vulgatus WT 0.638 | [3] 1.01 | [4] 0.957

Cc1cc(N)c2ccccc2[n+]1CCCCCCCCCC[n+]1c(C)cc(N)c2ccccc21 [Dequalinium dichloride]
active: [2] 0.932 | P. vulgatus RND KO 0.0354 | P. vulgatus WT 0.0484
inactive: [1] 0.989 | Shigella flexneri 0.939 | Vibrio cholerae 0.96 | [4] 0.503

C[C@@H](O)[C@H]1C(=O)N2C(C(=O)O)=C(SCCNC=N)C[C@H]12 [Imipenem]
active: Shigella flexneri 0.63
inactive: [1] 1.02 | Vibrio cholerae 1 | [2] 0.967 | [3] 1 | [4] 0.996
